# According to PubChem BioAssay (Tox21):
# Results filed as inconclusive are left out. Some structures have more than one record in an assay (separate samples or runs), and their calls can disagree. Active and inactive are the calls of the source. Calls come from the whole dose curve; as a rule, active = well fitted cell-killing curve with a large enough effect in the repeat runs; inconclusive = weak or mixed curves, or effect the other way; inactive = flat fitted curve, though single readings scatter. Positions of bridges follow the written chain, without caps; N, C: chain ends. Non-standard residues stand in square brackets, D forms with d. Residues, ends and D or L forms follow the SMILES beside them. hArg = N=C(N)NCCCC[C@H](N)C(=O)O; Mpa = O=C(O)CCS
# Assay: qHTS assay to identify small molecule antagonists of the androgen receptor (AR) signaling pathway using the MDA cell line - cell viability counter screen (AID 743041; note: nearly all actives have a fitted effect of over 45% in size)
# Conditions: MDA-kb2 viability, CellTiter-Fluor, 16 h, cells co-treated with R1881 androgen agonist; series mostly up to 70.3 µM; viability change, negative = cytotoxic: at the top concentration
# Excerpt: National Center for Advancing Translational Sciences [NCATS]
# NIH Chemical Genomics Center [NCGC]
# U.S. Environmental Protection Agency [EPA]
# National Institutes of Environmental Health Sciences [NIEHS]
# National Toxicology Program [NTP]
# U.S. Food and Drug Administration [FDA]
# Androgen receptor (AR), a nuclear hormone receptor, plays a critical role in AR-dependent prostate cancer and other androgen related diseases. Endocrine disrupting chemicals (EDCs) and their interactions with steroid hormone receptors like AR may cause disruption of normal endocrine function as well as interfere with metabolic homeostasis, reproduction, developmental and behavioral functions. To identify the compounds that inhibit AR signaling, MDA-kb2 AR-luc cell line (from ATCC, deposited by Wilson et al.) was used to screen the Tox21 10K compound library. MDA-kb2 AR-luc cell line is human breast carcinoma cell line that was stably transfected with a luciferase reporter gene under control of the MMTV promoter containing response elements for both androgen receptor (AR) and glucocorticoid receptor (GR). The cytotoxicity of the Tox21 compound library against the MDA-kb2 AR-luc cell line was tested in parallel by measuring the cell viability using CellTiter-Fluor assay (Promega, Madison, WI) in the same wells.
# Tox21 Assay Protocol Summary:
# MDA-kb2 AR-luc cells were dispensed at 3,000 cells/4 uL/well of culture medium into white wall/solid-bottom 1536-well plates using a Multidrop Combi (ThermoFisher Scientific, Waltham, MA) dispenser. After the assay plates were incubated at a 37C and 0% CO2 for 5 hr, 23 nL of compounds dissolved in DMSO, positive controls or DMSO only was transferred to the assay plate by a Pintool station (Kalypsys, San Diego, CA), followed by addition of 1 uL of agonist (R1881) in culture medium using a Bioraptr Flying Reagent Dispenser (FRD) workstation (Beckman Coulter, Indianapolis, IN, USA). The plates were incubated at a 37C and 0% CO2 for 16 h. After 15.5 h incubation, 1uL of CellTiter-Fluor reagent (Promega) was added using a Bioraptr FRD to each plate for measuring cytotoxicity. The fluorescence intensity was quantified on a ViewLux plate reader (PerkinElmer, Shelton, CT) following 30 min incubation at 37C and 0% CO2.
# % is set by controls: 0 for no effect and ±100 for the full control effect; potency is the fitted concentration of half-maximal effect.
Structure (SMILES),"viability change, negative = cytotoxic",Potency
Cn1c(=O)c2[nH]c(Br)nc2n(C)c1=O,-4.99% (inactive),–
O=S(=O)(O)c1ccc2c(N=Nc3ccc(S(=O)(=O)O)c4ccccc34)c(O)c(S(=O)(=O)O)cc2c1,-3.01% [at 8.47 µM] (inactive),22.1 µM (active)
CN(C)CCOC(=O)C(c1ccccc1)C1(O)CCCC1 (stereo not given),-0.0536% (inactive),–
CC(=O)O[C@@H]1CC2CCC1(C)C2(C)C (stereo not given in full),–,inactive
CC(C)=CCC/C(C)=C/COC=O,3.42% (inactive),–
O=C(O)CCCCCC(=O)O,4.72% [at 95 µM] (inactive),–
COc1ccc(CCO)cc1,11% (inactive),–
c1ccc(B(c2ccccc2)c2ccccc2)cc1,0.857% (inactive),–
CC(=O)Nc1ccc(OC(=O)c2ccccc2OC(C)=O)cc1,-0.826% (inactive),–
COC(=O)c1ccccc1C(=O)O,3.68% (inactive),–
COC(=O)/C=C\C(=O)O,10.1% (inactive),–
COc1cc2c(cc1OC)C(=O)C(CC1CCN(Cc3ccccc3)CC1)C2 (stereo not given),-17.1% (inactive),–
CN1C[C@@H]2C[C@H]1CN2c1cc2c(cc1F)c(=O)c(C(=O)O)cn2C1CC1,-0.142% (inactive),–
CCC[C@@H]1C[C@@H](C(=O)N[C@@H]([C@H]2O[C@H](SC)[C@H](O)[C@@H](O)[C@H]2O)[C@@H](C)O)N(C)C1,-6.6% (inactive),–
CC(=O)OC(C)=O,0.789% [at 95 µM] (inactive),–
Cc1c(NC(=O)c2cccnc2)c(=O)n(-c2ccccc2)n1C,-1.84% [at 32.5 µM] (inactive),–
Nc1nnnn1-c1ccccc1,-0.925% (inactive),–
O=C(Cl)c1ccccc1[N+](=O)[O-],0.587% [at 95 µM] (inactive),–
C=CC/C=C/C,27.1% [at 95 µM] (inactive),–
NC(=O)[C@@H]1CSSCCC(=O)N[C@@H](CCCCN=C(N)N)C(=O)NCC(=O)N[C@@H](CC(=O)O)C(=O)N[C@@H](Cc2c[nH]c3ccccc23)C(=O)N2CCC[C@H]2C(=O)N1 ([Mpa][hArg]GDWPC-NH2; disulfide 1-7),1.35% (inactive),–

Structure (SMILES),"viability change, negative = cytotoxic",Potency
CO[C@@]1(NC(=O)Cc2cccs2)C(=O)N2C(C(=O)O)=C(COC(N)=O)CS[C@@H]21,–,inactive
CCc1occc(=O)c1O,7.67% (inactive),–
CSc1cnccn1,2.7% (inactive),–
Cc1ccc(C(C)NC(=O)[C@@H](NC(=O)OC(C)C)C(C)C)cc1 (stereo not given in full),-0.938% (inactive),–
Cc1ccc(N)cc1S(=O)(=O)O,-0.439% (inactive),–
CCC(=O)c1c(O)cc(O)cc1O,0.479% (inactive),–
Cc1ccnc(N)c1,10.9% (inactive),–
CCn1cc(C(=O)O)c(=O)c2cnc(N3CCCC3)nc21,6.02% [at 32.5 µM] (inactive),–
c1ccc2cnccc2c1,-3.4% (inactive),–
CC1CC(=O)CC(C)(C)C1 (stereo not given),8.78% (inactive),–
CC/C=C\CCOC(=O)c1ccccc1O,-3.9% (inactive),–
CC1=C(O)C(=O)C(C)O1 (stereo not given),1.25% [at 95 µM] (inactive),–
CC(C)=CCC[C@@](C)(O)[C@H]1CC=C(C)CC1,-1.79% (inactive),–
NCCOCCN,-0.0809% (inactive),–
Cc1c(N)cccc1Cl,14.2% (inactive),–
OCC(O)CN1CCN(c2ccccc2)CC1 (stereo not given),6.1% (inactive),–
CO[Si](CCCn1c(=O)n(CCC[Si](OC)(OC)OC)c(=O)n(CCC[Si](OC)(OC)OC)c1=O)(OC)OC,-1.02% (inactive),–
OC1OCCOC1O (stereo not given),21.8% (inactive),–
CC(C)CO,-3.47% [at 95 µM] (inactive),–
